For 14 compounds, Potency results are on record in PubChem BioAssay (NCATS).

Experiment [1] in a line: Quantitative High-Throughput drug screen in 47 multiple myeloma cell lines against the NCATS MIPE library collection: OCIMY7_PLB cell viability assay (AID 1918987). Also: nearly all actives have a fitted effect of over 65% in size. The conditions noted are these: OCI-MY7 myeloma viability, CellTiter-Glo ATP, 48 h; viability (% of DMSO): at 45.8 µM (top of the series). The procedure, abridged: (§1)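 Readout: median RLU from CellTiter-Glo after 5 min at room temperature. Preceding step was 48 h drug treatment of 500 cells/well at 37 °C, 5% CO2, with DMSO-only and media-only control wells.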
For orientation: Cellular ATP, detected with luciferase, serves as a proxy for viable cell number.

The nature of experiment [2]: Quantitative High-Throughput drug screen in 47 multiple myeloma cell lines against the NCATS MIPE library collection: OCIMY5_PLB cell viability assay (AID 1918988). Also: nearly all actives have a fitted effect of over 65% in size. A digest of the protocol: as §1
Experiment [3] in a line: Quantitative High-Throughput drug screen in 47 multiple myeloma cell lines against the NCATS MIPE library collection: OPM1_PLB cell viability assay (AID 1918989). Also: nearly all actives have a fitted effect of over 40% in size. The procedure, abridged: as §1
Experiment [4] in a line: Quantitative High-Throughput drug screen in 47 multiple myeloma cell lines against the NCATS MIPE library collection: SKMM1_PLB cell viability assay (AID 1919863). Also: nearly all actives have a fitted effect of over 35% in size. The conditions noted are these: SKMM1 myeloma viability, CellTiter-Glo ATP, 48 h; viability: active compounds read low. A digest of the protocol: as §1
The nature of experiment [5]: Quantitative High-Throughput drug screen in 47 multiple myeloma cell lines against the NCATS MIPE library collection: XG6_PLB cell viability assay (AID 1919865). Also: nearly all actives have a fitted effect of over 40% in size. The procedure, abridged:
as §1

The nature of experiment [6]: Quantitative High-Throughput drug screen in 47 multiple myeloma cell lines against the NCATS MIPE library collection: XG1_PLB cell viability assay (AID 1919866). Also: nearly all actives have a fitted effect of over 35% in size. The procedure, abridged:
as §1

Experiment [7] in a line: Quantitative High-Throughput drug screen in 47 multiple myeloma cell lines against the NCATS MIPE library collection: VP6_DJ cell viability assay (AID 1919867). Also: nearly all actives have a fitted effect of over 40% in size. The procedure, abridged: as §1
A short description of experiment [8]: Quantitative High-Throughput drug screen in 47 multiple myeloma cell lines against the NCATS MIPE library collection: UTMC2_PLB cell viability assay (AID 1919868). Also: nearly all actives have a fitted effect of over 55% in size. Conditions: CellTiter-Glo ATP luminescence, 48 h; viability (% of DMSO control): at 45.8 µM (top of the series). A digest of the protocol:
as §1

A short description of experiment [9]: Quantitative High-Throughput drug screen in 47 multiple myeloma cell lines against the NCATS MIPE library collection: PE2_PLB cell viability assay (AID 1919869). Also: nearly all actives have a fitted effect of over 35% in size. A digest of the protocol: as §1
The nature of experiment [10]: Quantitative High-Throughput drug screen in 47 multiple myeloma cell lines against the NCATS MIPE library collection: U266_ATCC cell viability assay (AID 1919864). Also: nearly all actives have a fitted effect of over 35% in size. The procedure, abridged:
as §1

Molecules are shown by their SMILES. Results filed as inconclusive are left out. Values without a mark were called inactive. Calls of active or inactive are those of the source. Calls follow the shape of the dose curve; as a rule, active = well fitted cell-killing curve with a large enough effect; inconclusive = small, poorly fitted or top-dose-only effect, or effect the other way; inactive = no such curve, though single readings can be large or run the other way.
Potency is read from the fitted curve at half-maximal effect.

Consider `O=C(NCc1ccncc1)C12C[C@H]3C[C@@H](C1)CC(c1ccc(Cl)cc1)(C3)C2`, for which the Potency was 18.7 µM (active) in experiment [1]; 18.7 µM (active) in experiment [2]; 18.7 µM (active) in experiment [3]; 23.5 µM (active) in experiment [4]; 4.69 µM (active) in experiment [5].
As for `CS(=O)c1ccc(-c2nc(-c3ccc(F)cc3)c(-c3ccncc3)[nH]2)cc1` (stereo not given), the Potency in experiment [1] was 9.59 µM (active); in experiment [2] it was 19.1 µM (active); in [3] it was 48.1 µM (active); in [5], 42.9 µM (active); in experiment [6] it was 38.2 µM (active); in experiment [7] it was 7.62 µM (active). Besides, the Potency was 34 µM (active) in experiment [8] and 30.3 µM (active) in [9].
Regarding `CC(C)(C)NC(=O)Nc1cccc(Nc2ncc(F)c(NC(C)(C)CO)n2)c1`, the Potency in experiment [1] was 2.35 µM (active); in [2], 3.72 µM (active); in experiment [3] it was 13.2 µM (active); in [5], 20.9 µM (active); in experiment [6] it was 3.72 µM (active); in experiment [9] it was 18.7 µM (active).
For `CN(C[C@@H]1COCCO1)S(=O)(=O)Nc1ccc2ccc3ncc(-c4cnn(C)c4)cc3c(=O)c2c1`, the Potency is 0.469 µM (active) in experiment [1]; 3.72 µM (active) in [2]; 2.35 µM (active) in [3]; 3.32 µM (active) in [10]; 2.64 µM (active) in experiment [6]; 2.96 µM (active) in experiment [7]. Further, the Potency in [8] is 3.32 µM (active); in experiment [9], 1.48 µM (active).
In the case of `C[C@]12CC[C@@H]3c4ccc(O)cc4C[C@@H](CCCCCCCCCS(=O)CCCC(F)(F)C(F)(F)F)[C@H]3[C@H]1CC[C@H]2O` (stereo not given in full), the Potency in experiment [1] was 5.9 µM (active); in experiment [2], 10.5 µM (active). Further, the Potency entry in [3], in [10], in experiment [6], in [7], in [8] and in experiment [9] was “inactive” in each case.
Regarding `O=c1cc(N2CCOCC2)oc2c(-c3cccc4c3sc3ccccc34)cccc12`, the Potency in experiment [1] was 1.18 µM (active); in experiment [2] it was 20.9 µM (active); in [3], 4.18 µM (active); in [4], 11.8 µM (active); in experiment [5], 5.9 µM (active); in experiment [6] it was 6.62 µM (active). The Potency in experiment [7] was 3.72 µM (active); in [8], 5.9 µM (active); in [9], 9.35 µM (active). Besides, the Potency entry in experiment [10] is “inactive”.
In the case of `O=C(Nc1ccccc1-c1cn2c(CN3CCNCC3)csc2n1)c1cnc2ccccc2n1`, the Potency was 9.35 µM (active) in experiment [1]; 8.33 µM (active) in experiment [2]; 8.33 µM (active) in experiment [3]; 4.69 µM (active) in experiment [4]; 11.8 µM (active) in experiment [10]; 7.43 µM (active) in experiment [6]. The Potency in experiment [7] was 9.35 µM (active); in [9], 8.33 µM (active).
On to `CC(C)OC(=O)CCCC=CC[C@@H]1[C@H](C=C[C@@H](O)COc2cccc(C(F)(F)F)c2)[C@H](O)C[C@@H]1O`, for which the Potency in experiment [1] is 14.8 µM (active); in experiment [2], 16.6 µM (active); in [3], 18.7 µM (active); in [4], 20.9 µM (active); in experiment [10] it was 20.9 µM (active); in experiment [5] it was 16.6 µM (active). Also, the Potency in experiment [6] is 18.7 µM (active); in [8], 16.6 µM (active); in experiment [9], 16.6 µM (active).
As to `O=C(O)C=Cc1ccc(O)c(O)c1`, the Potency in experiment [1] was 16.6 µM (active); in [2], 18.7 µM (active); in [3], 16.6 µM (active); in experiment [4] it was 29.6 µM (active); in [9] it was 16.6 µM (active). Besides, the Potency result in experiment [8] was “inactive”.
Take `NS(=O)(=O)c1cccc2c1C(=O)c1cccc(O)c1C2=O`: the Potency in [1] was 0.118 µM (active); in experiment [2], 0.526 µM (active); in experiment [3] it was 0.235 µM (active); in experiment [4] it was 0.372 µM (active); in [10] it was 6.62 µM (active); in experiment [6], 0.264 µM (active). For the same compound, the Potency in [7] was 0.662 µM (active); in experiment [8], 0.372 µM (active); in experiment [9], 0.187 µM (active).
As to `Cc1[nH]c(C=C2C(=O)Nc3ccc(S(=O)(=O)Cc4c(Cl)cccc4Cl)cc32)c(C)c1C(=O)N1CCC[C@H]1CN1CCCC1`, the Potency is 10.5 µM (active) in experiment [1]; 14.8 µM (active) in experiment [2]; 8.33 µM (active) in experiment [3]; 20.9 µM (active) in experiment [4]; 23.5 µM (active) in experiment [10]; 5.26 µM (active) in [6]. Moreover, the figures for the Potency in [7], in [8] and in experiment [9] were 8.33 µM (active), 20.9 µM (active) and 20.9 µM (active), respectively.
As for `c1ccc2c(Cc3c[nH]c4ccccc34)c[nH]c2c1`, the Potency is 1.05 µM (active) in [1]; 0.743 µM (active) in experiment [2]; 7.43 µM (active) in experiment [3]; 18.7 µM (active) in [4]; 0.662 µM (active) in experiment [5]; 1.18 µM (active) in experiment [6]. The Potency was 4.18 µM (active) in [7] and 2.96 µM (active) in experiment [9]. The Potency result in [8] is “inactive”.
For the compound `N[C@H](CSC(c1ccccc1)(c1ccccc1)c1ccccc1)C(=O)O`, the Potency in [1] is 7.43 µM (active); in experiment [2], 9.35 µM (active); in experiment [3] it was 5.9 µM (active); in experiment [4], 10.5 µM (active); in [5], 6.62 µM (active); in [7], 10.5 µM (active). For the same compound, the Potency in experiment [8] is 9.35 µM (active).
With `CC1(C)CCC2=C(O1)c1ccccc1C(=O)C2=O`, the Potency in experiment [1] was 3.32 µM (active); in [2] it was 18.7 µM (active); in experiment [3], 20.9 µM (active); in [4], 20.9 µM (active); in [10], 20.9 µM (active); in [6], 26.4 µM (active). The Potency in experiment [8] and in experiment [9] was 20.9 µM (active) throughout.
